D1 allo mod – allosterically modulates the human D1 dopamine receptor. HEK293 D1, CRE-luciferase, dopamine EC30 potentiation; actives deviate in either direction. B-score at 10 µM. 5.9% of 58,000 active. AID 641;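 active = luminescence count or its row- and column-corrected plate score outside the 99.7% band of the plate's sample wells, on either side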
Target sequence (P21728 whole entry, looked up): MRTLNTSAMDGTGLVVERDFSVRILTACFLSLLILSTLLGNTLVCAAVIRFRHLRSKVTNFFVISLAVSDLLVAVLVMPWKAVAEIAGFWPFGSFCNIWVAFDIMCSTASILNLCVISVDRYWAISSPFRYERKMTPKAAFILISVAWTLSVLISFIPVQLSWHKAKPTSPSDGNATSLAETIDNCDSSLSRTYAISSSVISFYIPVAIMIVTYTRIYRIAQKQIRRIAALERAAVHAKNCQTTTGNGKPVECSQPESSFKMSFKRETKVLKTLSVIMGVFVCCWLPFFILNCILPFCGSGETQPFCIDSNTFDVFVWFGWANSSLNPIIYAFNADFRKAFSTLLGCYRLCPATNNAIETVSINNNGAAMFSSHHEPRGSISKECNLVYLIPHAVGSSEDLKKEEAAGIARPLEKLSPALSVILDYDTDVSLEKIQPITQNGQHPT
hDAT+cocaine – human DAT dopamine uptake with cocaine, either direction. Q01959. LLC-PK1 hDAT cells, [14C]-dopamine uptake with cocaine IC80; actives deviate in either direction. B-score at 10 µM. 1.3% of 110,000 active. AID 449768;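 active = Z score or B-score, a plate-position-corrected score, falls beyond the plate's 99.7% confidence bounds, in either direction; inactive = both scores lie inside the 99.7% bounds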
BAP1 inh – human BAP1 deubiquitinase inhibition | calls only at 20 µM | Q92560 | AID 436 | recombinant BAP1, Ub-AMC hydrolysis fluorescence kinetic; stronger effect = lower value | 0.48% of 72,000 active;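 active = activity remaining at or below 50% of control, provided the compound also passes the data quality filters; inactive = the rest, including low values that fail the filters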
Numbers stand for hits; . = inactive; / = not tested or not shown. Many of the other results were omitted from the sample, so hits are more common in it than they were.

SMILES | D1 allo mod | hDAT+cocaine | BAP1 inh
COc1cc(-c2nnc(-c3cccnc3)o2)cc(OC)c1OC | . | . | .
CCN(CC(=O)Nc1ccc2c(c1)OCCO2)c1ccc(S(=O)(=O)N2CCOCC2)cn1 | . | . | .
CS(=O)(=O)c1ncn(-c2ccccc2)n1 | / | / | .
Cc1cc(C)c2c(=O)[nH]n(C3CC(C)N(C)CC3C)c2n1 (stereo not drawn) | -1.9 | . | .
Cc1cc(NCCCn2ccnc2)n2ncc(-c3ccc(Cl)cc3)c2n1 | / | 4.1 | /
Cc1ccc(-c2csc3nnc(SCC(=O)NCc4ccc5c(c4)OCO5)n23)cc1 | 19.3 | . | .
CC1=C(C(=O)OCC2CCCCC2)C(c2ccccc2OC(C)C)NC(=O)N1 (stereo not drawn) | / | / | .
c1ccc(-c2nc(N3CCCCCC3)c3ccccc3n2)nc1 | . | 2.1 | .
O=C1C2C3C=CC(C3)C2C(=O)N1/N=C/c1cc(Br)cc([N+](=O)[O-])c1O (stereo not drawn) | / | -2.8 | /
O=C(NCCN1CCN(c2ccccc2F)CC1)C1CCCN(S(=O)(=O)c2cnc[nH]2)C1 (stereo not drawn) | -3.2 | / | .
COC(=O)COc1ccc(Oc2cc(C)nc(SC)n2)nn1 | . | . | .
CCOc1ccc(-c2n[nH]c(C(F)(F)F)c2-c2ccccc2)c(O)c1C | / | / | .
CN(C(=O)CCN1C(=O)C(C)(C)Nc2ccccc21)c1ccccc1 | . | . | .
COc1ccccc1N1CCN(Cc2cc(Br)c(O)c3ncccc23)CC1 | . | . | .
COC(=O)c1ccc(CSc2nc3ccccc3c(=O)n2-c2ccc(OC)c(OC)c2)o1 | . | 3.5 | .
CC1=C(C(=O)OCCOc2ccccc2)C(c2ccccc2)NC(=O)N1 (stereo not drawn) | / | / | .
Cc1sc2nc(SCC(=O)NCc3ccco3)n(CCc3ccccc3)c(=O)c2c1C | . | . | .
CC1CCN(c2nc(-c3ccccc3)c(C#N)c(=O)[nH]2)CC1 | / | . | /
CCCc1ccc(-c2ccc(F)c(N)c2)nc1 | -7.41 | . | .
CC(C)(C)c1ccc(OCC(=O)Nc2ccc3oc(-c4ccncc4)nc3c2)cc1 | / | / | .
O=C1C2C3C=CC(C3)C2C(=O)N1/N=C/c1cn(Cc2ccccc2)c2ccccc12 (stereo not drawn) | / | . | /
CN1CCN(C(=O)c2cc(-c3ccccc3)on2)CC1 | . | . | .
Oc1ccccc1Nc1nc(NCC2CCCO2)c2ccccc2n1 (stereo not drawn) | . | / | .
COc1ccccc1-c1nnc(NC(=O)c2ccc(S(=O)(=O)N(C)Cc3ccccc3)cc2)o1 | . | -8.6 | .
COC(=O)c1ccc(NC(=O)c2ccccc2N(C)S(C)(=O)=O)cc1 | . | -2.7 | .
SMILES | D1 allo mod | hDAT+cocaine | BAP1 inh
CCOc1ccc2nc(NC(=O)c3cc(OC)c(OC)c(OC)c3)sc2c1 | / | / | .
CC1(C)Nc2ccccc2N(CC(=O)N2CCCCC2)C1=O | . | 1.4 | .
COc1ccc(CN2CCN(S(=O)(=O)c3ccc(F)cc3)CC2)c(OC)c1OC | / | . | /
COc1cc(Br)c(C=Nc2c(C)n(C)n(-c3ccccc3)c2=O)cc1OC | / | / | .
Cc1cc(/C=c2/sc3nc4ccccc4n3c2=O)c(C)n1-c1ccccn1 | -6.8 | . | /
COC(=O)Cc1[nH]nc2c1C(c1cccc(OC)c1OC)C(C#N)=C(N)O2 (stereo not drawn) | . | . | .
Cc1ccc2oc(-c3cc(NC(=O)c4cccc([N+](=O)[O-])c4)ccc3Cl)nc2c1 | / | / | .
NC(=O)NC(=O)C[n+]1cccc(C(N)=O)c1 | / | / | .
CCN(CC)C(=O)c1sc(NC(=O)c2ccoc2C)c(C(=O)OC)c1C | . | . | .
COc1ccccc1-n1c(=O)oc2ccc(Cl)cc2c1=O | -2.3 | . | .
CN(C)c1ccc(NC(=O)COc2ccc(Br)cc2)cc1 | / | / | .
Cc1cccc2cc(CN(CC3CCCO3)S(=O)(=O)c3ccccc3)c3nnnn3c12 (stereo not drawn) | . | / | .
CC(C)(C)c1ccc(C(=O)Nc2cnccn2)cc1 | -3.4 | . | .
Nn1c(SCc2cccc3ccccc23)nnc1-c1ccco1 | . | . | .
COc1ccc(CCNc2oc(-c3ccco3)nc2C#N)cc1 | . | . | .
COc1cc(-c2c(C#N)c(N)nc(SCc3ccncc3)c2C#N)cc(OC)c1OC | . | . | .
O=C(O)C1C2CC=CC2c2cc(Oc3ccccc3)cc3c2N1CC1CC=CC31 (stereo not drawn) | / | / | .
O=C(NCCc1ccccc1)NC1CCCCC1 | -2.5 | . | .
CCOC(=O)C(C)Sc1nc(-c2ccco2)cc(C(F)(F)F)c1C#N (stereo not drawn) | . | . | .
Cc1sc2nc(SCC(=O)NCc3ccco3)n(C)c(=O)c2c1C | -2.6 | . | .
O=C(CSc1nc2c(cnn2-c2ccccc2)c(=O)[nH]1)N1CCOCC1 | . | . | .
CSc1ccc(CN2CCN(Cc3cccc([N+](=O)[O-])c3)CC2)cc1 | / | / | .
Nc1cc(N)nc(SCC(=O)N2CCCCC2)n1 | . | . | .
CSc1ccc(C2Nc3ccccc3-c3cc(C)nn32)cc1 (stereo not drawn) | . | . | .
CCCCCC(=O)NC(NC(=S)NC1CCS(=O)(=O)C1)C(Cl)(Cl)Cl (stereo not drawn) | / | -2.97 | /
SMILES | D1 allo mod | hDAT+cocaine | BAP1 inh
CSc1ccc(C2Nc3ccccc3NC3=C2C(=O)CC(c2ccc(Cl)cc2)C3)cc1 (stereo not drawn) | / | / | .
CCOc1cc2c(c([N+](=O)[O-])c1)NC(c1ccc([N+](=O)[O-])cc1)C1CC=CC21 (stereo not drawn) | / | / | .
Cc1ccc(C2CC(C(F)(F)F)n3nc(C(=O)NCC(C)C)c(Cl)c3N2)cc1 (stereo not drawn) | / | / | .
CC1(C)Cc2c(sc3nc(SCC(=O)NCc4ccco4)n(-c4ccccc4)c(=O)c23)CS1 | / | 2.8 | .
CCc1ccc(NC(=O)CSc2nnc(COc3ccc4c(c3)CCCC4)o2)cc1 | / | . | /
COc1ccccc1CN1CCN(S(=O)(=O)c2ccccc2)CC1 | / | . | /
c1ccc(N2CCN(c3ncnc4c3oc3ccccc34)CC2)cc1 | . | / | .
Cc1cc2cc(CCNC(=O)c3c(-c4ccccc4Cl)noc3C)c(=O)[nH]c2cc1C | -3.7 | . | .
Cc1cc2cc3c(cc2nc1SCC(=O)N1c2ccccc2CC1C)OCO3 (stereo not drawn) | / | . | /
CCOCCCNC(=O)C(c1ccc(Cl)cc1)N1CCC2(CC1)OCCO2 (stereo not drawn) | . | -8.5 | /
CSc1ccc2c(c1)N(CCC1CCCCN1C)c1ccccc1S2 (stereo not drawn) | -6.3 | . | .
Cc1ccc(NS(=O)(=O)c2ccc(N)cc2)nc1 | / | / | .
CC(C)Oc1ccc(C2C3=C(CC(C)(C)CC3=O)Nc3ccccc3N2C(=O)C(F)(F)F)cc1 (stereo not drawn) | / | / | .
Cc1cccnc1Nc1nc(-c2ccc(O)cc2O)cs1 | . | 5.4 | .
CCCn1c(SCc2ccccc2)nc2c1c(=O)[nH]c(=O)n2C | . | . | .
COC(=O)c1ccc(COc2ccc3c(=O)c(-c4ccc(C(=O)OC)o4)c(C)oc3c2)o1 | / | / | .
CCCCC(=O)Nc1cc(NC(=O)CCCC)cc(C(=O)O)c1 | -4.18 | . | .
Cc1ccc(NC(=O)c2c(C)noc2C)cc1 | / | 0.36 | /
CCCCCC(=O)N1CC2(CC(c3cccc(NC(=O)COc4ccc(Cl)cc4)c3)=NO2)C[C@@H]1C(N)=O (stereo partly drawn) | / | 3.1 | /
c1ccc2nc(-c3nc4ccccc4o3)ccc2c1 | -3.95 | . | /

Assay outcomes as filed in PubChem.
